Experimental data from PubChem BioAssay (NCATS).
Several values for one entry are separate records, joined by “and”; a condition that tells them apart may be missing. Equal entries are not always repeated. Results filed as inconclusive are left out. A call without a number means that no potency is given here. A number with no mark means an inactive call. Activity calls are given as the source filed them. Calls come from the whole dose curve; as a rule, active = well fitted curve in the direction sought with a large enough effect; inconclusive = small, poorly fitted or top-dose-only effect, or another doubt; inactive = no such curve, though single readings can be large; an effect the other way counts as inactive or inconclusive.

Legend:
[1] = biological target: Cellular tumor antigen p53 (Homo sapiens) (UniProt P04637); experiment: Primary qHTS for small molecule compounds that upregulate eGFP-tagged delta133p53alpha (in N-terminal) cells. (AID 2060322); conditions: NCI-H358 eGFP-delta133p53alpha fluorescence, 24 h; activation: stronger effect = higher value; note: nearly all actives have a fitted effect of over 75% in size; note: potency is the fitted concentration of half-maximal effect; for activation: series mostly up to about 56 µM
Chain of Cellular tumor antigen p53 (Homo sapiens) (P04637 whole entry, looked up): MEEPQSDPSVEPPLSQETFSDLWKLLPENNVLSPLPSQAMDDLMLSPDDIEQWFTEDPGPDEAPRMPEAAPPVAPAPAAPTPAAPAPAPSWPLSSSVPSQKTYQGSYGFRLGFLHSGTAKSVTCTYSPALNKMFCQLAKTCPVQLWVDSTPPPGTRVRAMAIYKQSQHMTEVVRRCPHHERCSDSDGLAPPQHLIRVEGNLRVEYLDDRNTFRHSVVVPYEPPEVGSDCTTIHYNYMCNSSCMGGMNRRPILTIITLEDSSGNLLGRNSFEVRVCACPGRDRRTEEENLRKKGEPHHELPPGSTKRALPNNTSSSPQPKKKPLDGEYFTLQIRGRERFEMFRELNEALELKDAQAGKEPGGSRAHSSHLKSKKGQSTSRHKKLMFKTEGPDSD
Procedure, shortened: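 NCI-H358 cells pre-induced 24 h with 10 ng/ml doxycycline to express N-terminal eGFP-delta133p53alpha, then dosed 24 h at 37C without doxycycline; fixed, Hoechst-stained, GFP intensity by laser scanning cytometry, normalized to DMSO (0%) and 57.5 uM 5-azacytidine (100%).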

[2] = BET inhibitor-based combinations targeting novel dependencies in MECOM-rearranged (r) AML: SET-2 cell line (AID 2202231); conditions: SET-2 AML cells viability, CellTiter-Glo luminescence, 48 h; viability: stronger effect = lower value, concentration not given here; note: nearly all actives have a fitted effect of over 35% in size; note: potency is the fitted concentration of half-maximal effect
Procedure, shortened: (§1)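 Viability of cells (500 per well) is scored by luminescent CellTiter-Glo at 48 hr post-dosing. Eleven-point titrations are normalized to DMSO and empty controls and reduced to AUC values.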

[3] = BET inhibitor-based combinations targeting novel dependencies in MECOM-rearranged (r) AML: OCI-AML3 cell line (AID 2202232); conditions: Potency: OCI-AML3 viability; note: nearly all actives have a fitted effect of over 35% in size; note: potency is the fitted concentration of half-maximal effect
Procedure, shortened: as §1

[4] = BET inhibitor-based combinations targeting novel dependencies in MECOM-rearranged (r) AML: MV-4-11 cell line (AID 2202233); note: nearly all actives have a fitted effect of over 45% in size; note: potency is the fitted concentration of half-maximal effect
Procedure, shortened: (§2)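 Using pin-tool transfer, drugs were added in 11 doses to cells (500/well), incubated 48 hr, and assessed with CellTiter-Glo. Z-AUC is a mean-centring transformation applied separately to each screened line.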

[5] = BET inhibitor-based combinations targeting novel dependencies in MECOM-rearranged (r) AML: HNT-34 cell line (AID 2202234); note: nearly all actives have a fitted effect of over 35% in size; note: potency is the fitted concentration of half-maximal effect
Procedure, shortened: as §2

[6] = BET inhibitor-based combinations targeting novel dependencies in MECOM-rearranged (r) AML: UCSD-AML1 cell line (AID 2202235); note: nearly all actives have a fitted effect of over 40% in size; note: potency is the fitted concentration of half-maximal effect
Procedure, shortened: as §2

[7] = BET inhibitor-based combinations targeting novel dependencies in MECOM-rearranged (r) AML: AML-191 cell line (AID 2202236; note: nearly all actives have a fitted effect of over 35% in size; note: potency is the fitted concentration of half-maximal effect)
Procedure, shortened: as §1

[8] = biological target: Retinaldehyde dehydrogenase 3 (Homo sapiens) (UniProt P47895); experiment: qHTS for Inhibitors of the Aldehyde Dehydrogenase Family (ALDH1A3) Primary screen (AID 2061315)
[9] = BET inhibitor-based combinations targeting novel dependencies in MECOM-rearranged (r) AML: AML-194 cell line (AID 2202237; note: nearly all actives have a fitted effect of over 40% in size; note: potency is the fitted concentration of half-maximal effect)
Procedure, shortened: as §1

Structure (SMILES) | activation [1] | viability [2] | Potency [3] | Potency [4] | Potency [5] | Potency [6] | Potency [7] | Potency [8] | Potency [9] | Potency [1] | Potency [2]
N[C@@]1(C(=O)O)CS(=O)(=O)[C@H]2[C@H](C(=O)O)[C@H]21 | -21.5% | 114% | inactive | inactive | inactive | inactive | inactive | – | – | – | –
COc1ccc2[nH]c(S(=O)Cc3ncc(C)c(OC)c3C)nc2n1 (configuration not stated) | 10.7% and 10% | 109% | – | – | – | – | inactive | inactive | inactive | – | –
C[C@H]1COc2c(N3CCN(C)CC3)c(F)cc3c(=O)c(C(=O)O)cn1c23 | -12.8% | 108% | inactive | inactive | inactive | inactive | inactive | – | inactive | – | –
CS(=O)(=O)Oc1ccc2c(NC(N)=O)c(C(=O)c3ccc(Cl)cc3Cl)oc2c1 | -14% | 97.1% | inactive | inactive | inactive | inactive | inactive | – | inactive | – | –
COc1ccc(-c2cc(=O)c3c(O)cc(O[C@@H]4O[C@H](CO[C@@H]5O[C@@H](C)[C@H](O)[C@@H](O)[C@H]5O)[C@@H](O)[C@H](O)[C@H]4O)cc3o2)cc1O | 25.9% | 112% | inactive | inactive | inactive | inactive | inactive | – | inactive | – | –
Cc1ccc(C(=O)Nc2ccc(CN3CCN(C)CC3)c(C(F)(F)F)c2)cc1C#Cc1cnc2cccnn12 | – | – | 1.86 µM (active) | 0.0263 µM (active) | 0.0083 µM (active) | 2.63 µM (active) | 0.934 µM (active) | – | 1.48 µM (active) | 7.69 µM (active) and 10.7 µM (active) | 7.42 µM (active)
CC(=O)OCC(=O)[C@@]12N=C(C)O[C@@H]1C[C@H]1[C@@H]3CCC4=CC(=O)C=C[C@]4(C)[C@H]3[C@@H](O)C[C@@]12C | -1.69% | 113% | inactive | inactive | inactive | inactive | – | – | – | – | –
CC(C)NC[C@@H](C(=O)N1CCN(c2ncnc3c2[C@H](C)C[C@H]3O)CC1)c1ccc(Cl)cc1 | – | 102% | – | – | – | – | – | – | – | 34.3 µM (active) | –
CC(C)[C@H](CO)Nc1nc(Nc2cccc(Cl)c2)c2ncn(C(C)C)c2n1 | – | – | 18.6 µM (active) | 3.72 µM (active) | 16.6 µM (active) | 26.3 µM (active) | 14.8 µM (active) | – | 16.6 µM (active) | 24.3 µM (active) | 16.6 µM (active)
C[C@H](NC(=O)c1sccc1OCc1ccc(Cl)cc1)c1ccccc1 | 16.4% | – | inactive | 13.2 µM (active) | inactive | inactive | inactive | – | – | – | 16.6 µM (active)
Cc1cc(C2CCCCC2)n(O)c(=O)c1 | 25.4% | – | 10.5 µM (active) | 4.17 µM (active) | 10.5 µM (active) | 16.6 µM (active) | 11.8 µM (active) | – | 10.5 µM (active) | – | 18.6 µM (active)
Oc1cc(-c2nc(-c3ccccc3)[nH]c2-c2ccncc2)ccc1Cl | 22.4% | – | 4.17 µM (active) | 14.8 µM (active) | 7.42 µM (active) | – | – | inactive | – | – | –
Nc1ccc(S(N)(=O)=O)cc1 | -29.9% and 4.8% | 93.8% | inactive | inactive | inactive | inactive | inactive | – | inactive | – | –
Cn1nnc2c(C(N)=O)ncn2c1=O | 0% and 2.62% | 102% | inactive | inactive | – | – | – | – | – | – | –
COc1c(N2CCNC(C)C2)c(F)cc2c(=O)c(C(=O)O)cn(C3CC3)c12 (configuration not stated) | 12.6% and 24.5% | 100% | inactive | inactive | inactive | inactive | inactive | – | inactive | – | –
COC1CCC(C(=O)c2ccc3nc4c(cc3c2)CCCO4)CC1 (configuration not stated) | -1.02% | 105% | inactive | inactive | inactive | inactive | inactive | – | inactive | – | –
CCCc1cc(=O)[nH]c(=S)[nH]1 | -13.4% and -2.19% | 110% | inactive | inactive | inactive | inactive | inactive | – | inactive | – | –
CC(C)(CO)[C@@H](O)C(=O)NCCC(=O)O | -14.4% | 117% | inactive | inactive | inactive | inactive | inactive | – | inactive | – | –
OC[C@H]1OC(O)C[C@@H](O)[C@H]1O (some centres not stated) | 27.8% | 110% | inactive | inactive | inactive | inactive | inactive | – | inactive | – | –
CCC(C)SSc1ncc[nH]1 (configuration not stated) | -4.29% | – | 8.33 µM (active) | 2.63 µM (active) | 9.34 µM (active) | 7.42 µM (active) | 5.25 µM (active) | – | 7.42 µM (active) | – | 11.8 µM (active)

Structure (SMILES) | activation [1] | viability [2] | Potency [3] | Potency [4] | Potency [5] | Potency [6] | Potency [7] | Potency [8] | Potency [9] | Potency [1] | Potency [2]
C=C(C)[C@@H]1CC[C@]2(C)CC[C@]3(C)[C@H](CC[C@@H]4[C@@]5(C)CC[C@H](O)C(C)(C)[C@H]5CC[C@]43C)[C@@H]12 | -1.45% | 117% | inactive | inactive | inactive | inactive | inactive | – | inactive | – | –
CC1CNc2c(cccc2S(=O)(=O)N[C@@H](CCCN=C(N)N)C(=O)N2CC[C@@H](C)C[C@@H]2C(=O)O)C1 (some centres not stated) | 8.55% | 116% | inactive | inactive | inactive | inactive | inactive | – | inactive | – | –
c1ccc2c(-c3cnn4cc(-c5ccc(N6CCNCC6)cc5)cnc34)ccnc2c1 | 75.9% | – | 2.95 µM (active) | 0.934 µM (active) | 4.68 µM (active) | 2.95 µM (active) | 2.63 µM (active) | – | 2.63 µM (active) | – | 3.32 µM (active)
O=C(O)c1cc(O)c2c(c1)C(=O)c1cccc(O)c1C2=O | -15.1% | 115% | 5.9 µM (active) | inactive | inactive | inactive | inactive | – | inactive | – | –
OCCN1C[C@H](O)[C@@H](O)[C@H](O)[C@H]1CO | -10.9% | 115% | inactive | inactive | inactive | inactive | inactive | – | inactive | – | –
COCCCOc1cc(C[C@@H](C[C@H](N)[C@@H](O)C[C@H](C(=O)NCC(C)(C)C(N)=O)C(C)C)C(C)C)ccc1OC | -7.53% and 23.3% | 124% | inactive | inactive | inactive | inactive | inactive | – | inactive | – | –
OC(Cn1cncn1)(Cn1cncn1)c1ccc(F)cc1F | 6.21% and 14.6% | 116% | inactive | inactive | inactive | inactive | inactive | – | inactive | – | –
O=C(O)C1=CC(O)C(O)[C@H](O)C1 (some centres not stated) | 16.4% | 115% | inactive | inactive | inactive | inactive | inactive | – | inactive | – | –
c1cc(-c2cnn3cc(-c4ccc(OCCN5CCCCC5)cc4)cnc23)ccn1 | 46.6% | – | 8.33 µM (active) | 0.0833 µM (active) | 1.66 µM (active) | 9.34 µM (active) | 8.33 µM (active) | – | 9.34 µM (active) | – | 8.33 µM (active)
CCCc1cc(C(N)=S)ccn1 | -10.9% and -12.4% | 112% | inactive | inactive | inactive | inactive | inactive | – | inactive | – | –
CCc1c2c(nc3ccc(OC(=O)N4CCC(N5CCCCC5)CC4)cc13)-c1cc3c(c(=O)n1C2)COC(=O)[C@]3(O)CC | 14.2% | – | 0.186 µM (active) | 0.166 µM (active) | 0.105 µM (active) | 0.209 µM (active) | 0.235 µM (active) | – | 0.332 µM (active) | – | 0.372 µM (active)
COc1c2occc2cc2ccc(=O)oc12 | -0.837% and 22.7% | 98.3% | 10.5 µM (active) | inactive | inactive | inactive | inactive | – | inactive | – | –
Nc1nc2c(c(=O)[nH]1)N(C=O)[C@H](CNc1ccc(C(=O)N[C@@H](CCC(=O)O)C(=O)O)cc1)CN2 | 10.2% | 115% | inactive | inactive | inactive | inactive | inactive | – | inactive | – | –
N#Cc1c(NC(=O)c2cccc3ccccc23)sc2c1CCCC2 | – | – | 0.332 µM (active) | 0.372 µM (active) | 0.372 µM (active) | 0.332 µM (active) | 0.296 µM (active) | – | 0.332 µM (active) | 13.7 µM (active) | 0.525 µM (active)
O=C(NCCCCN1CCOCC1)c1cc2ccccc2o1 | 15.9% | 111% | inactive | inactive | inactive | inactive | inactive | – | inactive | – | –
CCc1ccc(OCc2ccccc2C(=O)Nc2ccc3nc(C)cc(N)c3c2)cc1 | 45.3% | – | 8.33 µM (active) | 5.9 µM (active) | 4.17 µM (active) | 7.42 µM (active) | 7.42 µM (active) | – | 6.61 µM (active) | – | 6.61 µM (active)
N#Cc1ccnc(Nc2cc(C3CCN(C4COC4)CC3)cc(N3CCC(F)(F)C3)n2)c1 | – | – | 8.33 µM (active) | 0.235 µM (active) | 0.833 µM (active) | 2.95 µM (active) | 2.95 µM (active) | – | 4.17 µM (active) | 27.2 µM (active) | 3.72 µM (active)
COc1ccc2cccc(CCNC(C)=O)c2c1 | 3.03% | 116% | inactive | inactive | inactive | inactive | inactive | – | inactive | – | –
NC(=O)C1CCCc2c1[nH]c1ccc(Cl)cc21 (configuration not stated) | 10.6% | 104% | inactive | inactive | inactive | inactive | inactive | – | inactive | – | –
